# FLuc modulator – counter-screen for miR-21 project: firefly luciferase inhibitors or activators; purified FLuc, Km substrates, luminescence inhibition; Potency, µM (top dose mostly 57.5 µM), inactives show top-dose activity change, negative = inhibition, most hits filed as inhibitors; P08659; actives 6.9% (n = 360,000);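 further: plate controls were vehicle for no effect and reference inhibitor for full effect; nearly all actives have a fitted effect of over 55% in size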
# Target sequence (P08659 whole entry, looked up): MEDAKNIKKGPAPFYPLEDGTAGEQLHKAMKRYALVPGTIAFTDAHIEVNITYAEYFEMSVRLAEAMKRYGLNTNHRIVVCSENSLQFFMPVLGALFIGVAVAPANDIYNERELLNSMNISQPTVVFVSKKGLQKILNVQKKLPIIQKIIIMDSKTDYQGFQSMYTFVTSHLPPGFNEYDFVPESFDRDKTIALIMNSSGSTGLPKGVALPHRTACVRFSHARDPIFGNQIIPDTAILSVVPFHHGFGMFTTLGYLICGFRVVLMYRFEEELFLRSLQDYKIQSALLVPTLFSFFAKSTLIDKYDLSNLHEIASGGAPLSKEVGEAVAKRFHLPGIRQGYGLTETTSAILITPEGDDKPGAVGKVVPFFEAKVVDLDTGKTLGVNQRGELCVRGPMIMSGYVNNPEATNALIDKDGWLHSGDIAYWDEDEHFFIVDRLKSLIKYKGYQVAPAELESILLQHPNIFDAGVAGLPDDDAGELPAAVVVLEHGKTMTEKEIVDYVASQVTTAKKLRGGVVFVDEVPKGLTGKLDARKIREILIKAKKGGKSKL
#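 Purified P. pyralis luciferase, 10 nM final, with Km-level 10 uM D-luciferin and 10 uM ATP in 50 mM Tris acetate pH 7.5, 10 mM Mg acetate, 0.01% Tween-20, 0.05% BSA; 6-point qHTS titration about 60 µM downward; luminescence read.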
# SMN2 splice enh – SMN2 splice variant enhancement. HEK293 SMN2-luciferase splicing reporter, luminescence, 30-36 h. Potency, µM (titrated, usually from 46.1 µM), inactives show at the highest dose activity change, positive = activation, most hits filed as activators. actives 2.8% (n = 210,000); further: % of control where 0% means no effect; nearly all actives have a fitted effect of over 55% in size
#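 HEK293 cells carry an SMN2 minigene-luciferase reporter in which exon 7 inclusion puts luciferase in frame. Cells were seeded at 2000 cells/well, attached for 10-12 hours, then exposed to compounds for 30-36 hours at 37C before ONE-Glo luminescence.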
# Rab9 prom act – activators of Rab9 promoter; Huh7 Rab9 promoter-luciferase reporter, luminescence, 24 h; Potency, µM (series often up to 9.22 µM), inactives show at the top dose activation, negative = inhibition, usual class: activators; actives 2.8% (n = 320,000); AID 485297; further: % of control where 0% means no effect; nearly all actives have a fitted effect of over 60% in size
#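 Stable Rab9-luc Huh7, 1500 cells/well, 2 h settle; cmpd in DMSO, 24 h, 37 °C/5% CO2; luciferase reagent 10 min RT; luminescence.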
# NPC1 promoter act – activators of NPC1 promoter | actives 2.4% (n = 320,000) | Huh7 NPC1 promoter luciferase reporter, 24 h | Potency, µM (series often up to 9.22 µM), for inactives: at the top dose activation, hits mostly activators | AID 485313; further: % of control where 0% means no effect; nearly all actives have a fitted effect of over 60% in size
#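 Cells: Huh7 expressing luciferase under the NPC1 promoter, 1500/well. Seeded 2 h, compound added, incubated 24 h at 37 °C. Luciferase reagent, 10 min ambient, then luminescence.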
# ELG1 genotoxic – inducers of genotoxicity in HEK293T ELG1-luciferase cells; HEK293T ELG1-luciferase reporter, luminescence, 16 h; Potency, µM (titrated, usually from 46 µM), for the others: at the highest dose activity change, positive = activation, usual class: activators; actives 1.3% (n = 330,000); further: % of control where 0% means no effect; nearly all actives have a fitted effect of over 60% in size
#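 Step 1: seed 2,000 HEK293T ELG1-luciferase cells per well. Step 2: add compound or DMSO, incubate 16 hr at 37 °C. Step 3: ONE-Glo, 30 min at room temperature, read luminescence.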
# Active calls of the source: *; ? = inconclusive; / = not tested or not shown; [ ] = another dose, or the depositor's remark. An excerpt weighted towards active compounds, which were near 7.4% of everything screened. The call rests on the fitted dose curve; in most records, active means well fitted curve in the direction sought with a large enough effect; inconclusive means small, poorly fitted or top-dose-only effect, or another doubt; inactive means no such curve, though single readings can be large; an effect the other way counts as inactive or inconclusive. Potency means the concentration at half of the fitted maximal effect.
SMILES,FLuc modulator,SMN2 splice enh,Rab9 prom act,NPC1 promoter act,ELG1 genotoxic
Cc1ccc(SCCC(=O)N2CCCC2)cc1,-14%,-12%,25%,25%,15µM*
COc1ccc(NC2=Nc3ccccc3CC2)cc1,11µM*,13µM*,1.6µM*,2.8µM*,4.5µM*
CCn1c2ccccc2c2nc3cc(C(=O)O)ccc3nc21,19µM*,-57%,30%,13%,?
Cc1ccc(-n2ncc3c(NCCCc4ccccc4)ncnc32)cc1C,-10%,/,/,/,/
O=C(N/N=C/c1cccc(OC(=O)c2ccccc2Cl)c1)c1cccnc1,24µM*,/,10%,24%,18%
CCc1ccc(NC(=O)CC2C(=O)N(c3cccc(OC)c3)C(=O)N2Cc2ccco2)cc1 (stereo not drawn),-10%,/,/,/,/
CCOC(=O)CCCNC(=O)N1CCc2nc(COc3ccccc3)c3c(c2C1)CO[C@@H](C)C3,/,-3%[9.22 µM],/,/,/
CCN(CC)S(=O)(=O)c1ccc2c(c1)nc(CN(C)C(=O)Nc1ccc(C)c(Cl)c1)n2C,-13%,/,/,/,/
O=Cc1ccc(OCc2ccccn2)cc1,?,16µM*,-3%,-1%,14%
CCC1CCc2nc3sc(C(=O)Nc4cccc(F)c4)c(N)c3cc2C1 (stereo not drawn),-2%,-12%,/,/,/
O=C(Nc1cccnc1Cl)c1noc2c1CCc1ccccc1-2,?,/,3.2µM*,2.5µM*,27%
COc1cccc(C2C(C(=O)Nc3ccccc3OC)=C(C)Nc3nc(-c4ccco4)nn32)c1 (stereo not drawn),-18%,-3%,/,/,/
CN1CCN(c2ncnc3c2cnn3-c2ccc(Cl)cc2)CC1,0.95µM*,0%,0.4µM*,?,?
O=C(Nc1nc2c(s1)CCCC2=O)c1cnccn1,?,20µM*,?,?,23µM*
COc1cccc(-c2noc(-c3ccc4c(c3)OCO4)n2)c1,0.54µM*,/,0.56µM*,2.5µM*,1.8µM*
COc1ccc(Cc2nnc(-c3ccccc3)o2)cc1,?,-13%,?,17%,/
O=C(Nc1ccc(Br)c(Cl)c1)c1ccco1,21µM*,?,3.5µM*,?,21µM*
Cc1csc(NC(=O)C2=NN(c3ccccc3)C(=O)CC2)n1,-2%,-5%,0%,-2%,0%
COc1ccc(/C(C)=N/Nc2nc3ccccc3nc2C)cc1OC,3µM*,/,3%,20%,1%
O=C(Nc1ccccc1)c1ccc(-c2ccccc2Cl)o1,6µM*,?,?,29%,?
O=c1cc(-c2ccccc2)oc2c(O)c(O)ccc12,/,-71%,/,/,/
COc1cc(OC)cc(C(=O)Nc2ccc(-c3nc4ccccc4o3)cc2)c1,-10%,-13%,-2%,-3%,-5%
CCC1=C2CC[C@H]3C(=O)NC(=O)[C@H]3[C@H]2[C@@]2(Cc3ccccc3)C(=NCC3CC3)OC(=O)N2C1=O,/,-14%,/,/,/
C/C(=N\NC(=O)c1cc(C(C)C)[nH]n1)c1ccco1,12µM*,2.8µM*,2.5µM*,4µM*,?
O=C1NC2(C=Cc3c(ccc4ccccc34)O2)Oc2ccccc21 (stereo not drawn),6µM*,-5%,28%,?,15%
SMILES,FLuc modulator,SMN2 splice enh,Rab9 prom act,NPC1 promoter act,ELG1 genotoxic
CCOC(=O)CSc1nc2c(sc3ccccc32)c(=O)n1CCO,-9%,/,/,/,/
CCOc1ccccc1C(=O)NCC(c1ccc(N(C)C)cc1)N1CCc2ccccc21 (stereo not drawn),1%,/,/,/,/
CC1CCc2c(sc3ncnc(SCC(=O)Nc4ccc(C(=O)O)cc4)c23)C1 (stereo not drawn),?,/,-2%,-1%,3%
O=C(Nc1nc(-c2ccccc2)cs1)C1CCCCN1S(=O)(=O)c1ccccc1 (stereo not drawn),-1%,-38%,1%,9%,1%
CC(C)C[C@@H](CC(=O)N[C@@H](CCC(=O)O)CC(=O)O)NC(=O)[C@@H]1CCCC[C@H]1NC(=O)C[C@@H](NC(=O)C[C@H](Cc1ccccc1)NC(=O)[C@@H]1CNCC[C@H]1N)C(C)C,/,-5%,/,/,/
CCOc1ccc(CC(=O)NCCc2csc(-c3ccc(C(F)(F)F)cc3)n2)cc1,0%,/,/,/,/
Cc1ccc(-c2cn3c(n2)CCCC3)cc1,-6%,-25%,-6%,-11%,0%
COc1ccc(CNC(=S)N/N=C(/C)c2ccccc2)cc1,7.6µM*,/,?,?,18µM*
Cc1ccc(C(=O)N/N=C/c2ccc(OC(=O)c3ccccc3Cl)cc2)cn1,-9%,/,5%,5%,2%
COC(=O)C(C(=O)OC)C(Cc1cc(F)cc(F)c1F)NC=O (stereo not drawn),/,10%,/,/,/
COc1ccc(OCc2cc(C(=O)N(C)C(C)c3ccon3)no2)c(Cl)c1 (stereo not drawn),13µM*,/,2.5µM*,?,?
CCCCOc1ccc(C(=O)Nc2nc3c(s2)CC(C)CC3)cc1 (stereo not drawn),-13%,/,/,/,/
COc1cc(CNc2ccc(N3CCN(C(C)=O)CC3)cc2)ccc1OCc1ccccc1,?,/,-8%,-2%,?
O=c1c2ccccc2nc2n1CCc1c-2[nH]c2ccccc12,0.95µM*,7.9µM*,2.9µM*,2.9µM*,3.3µM*
c1ccc2c(c1)ncc1cccn12,-3%,0%,13%,-1%,-8%
O=C(CSCc1cccc(Cl)c1)N/N=C/c1ccc(OCC(=O)N2CCCCC2)cc1,2%,-48%,0%,-2%,-2%
COc1ccc(C(=O)NCCN2CCOCC2)c(OC)c1,-2%,11%,3%,-4%,-1%
COc1ccc(-c2nc(Cn3c(SCc4ccccc4F)nc4cccnc43)c(C)o2)cc1,13µM*,/,/,/,/
C/C(=N\Nc1ncc(Cl)cc1Cl)c1ccccn1,0.17µM*,-88%,-13%,0%,?
Cc1ccc(N2C(S)=C(C#N)C(=O)NC23CCCCC3)cc1,17µM*,19%,-5%,-2%,1%
N#Cc1cccc(-c2csc(N3CCC(C(N)=O)CC3)n2)c1,-17%,/,/,/,/
CCN(CC)c1ccc(/C=N/NC(=O)c2ccoc2C)c(O)c1,2.7µM*,/,-7%,?,16µM*
Cc1cc(N2CCOCC2)ccc1/C=C\[N+](=O)[O-],24µM*,?,12%,-7%,-21%
COc1ccc2c(c1)Cc1sc(NC(=O)c3ccco3)nc1-2,3.4µM*,11µM*,1.8µM*,2µM*,13%
CS(=O)(=O)N1CCc2cc(C(=O)OCC(=O)c3ccccc3)ccc21,4.8µM*,-4%,3.5µM*,3.2µM*,13µM*
Clc1cccc(CSc2nc3ccncc3[nH]2)c1,?,27%,?,22%,?
CCn1c(=O)n(-c2ccc(F)cc2)c(=O)c2sc3ccccc3c21,-1%,-15%,/,/,/
N/C(=N\OC(=O)c1ccccc1Cl)c1cccc([N+](=O)[O-])c1,1.2µM*,/,0.89µM*,1.4µM*,2.6µM*
Cc1ccc2nc(Nc3nc(-c4ccccc4)cc(=O)[nH]3)nc(C)c2c1,-11%,-21%,-4%,-2%,?
Cc1cc(C(=O)CSc2nnc3ccccn23)c(C)n1-c1ccccc1,0.19µM*,-47%,?,?,?

# Screening data (PubChem)
